# Source: PubChem BioAssay AID623911 (Vanderbilt High Throughput Screening Facility, 2012)
# In all, about 2,100 compounds went through this assay and about 770 (37%) were called active.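 Rule for the calls: active = by-eye trace score of 1 for enhancers or -1 for inhibitors, so actives lie on both sides (some results past the limit were not filed as active); inactive = score 0, or 3 fluorescent, or 4 baseline rise.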 The list shows a part of the results.
# Target: G protein-activated inward rectifier potassium channel 2 (Homo sapiens) + G protein-activated inward rectifier potassium channel 1 (Homo sapiens) (UniProt P48051+P48549)
# Assay: GIRK1/2 thallium flux modulators, retest, confirmation, cell-based, HEK293 rmGlu8/hGIRK1/2, FluoZin-2 (AID 623911)
# Details: HEK293 rmGlu8/hGIRK1/2, thallium flux FluoZin-2; actives lie on both sides; glutamate co-added at its EC20 level
# Chain of G protein-activated inward rectifier potassium channel 2 (Homo sapiens) + G protein-activated inward rectifier potassium channel 1 (Homo sapiens) (P48051 whole entry, looked up): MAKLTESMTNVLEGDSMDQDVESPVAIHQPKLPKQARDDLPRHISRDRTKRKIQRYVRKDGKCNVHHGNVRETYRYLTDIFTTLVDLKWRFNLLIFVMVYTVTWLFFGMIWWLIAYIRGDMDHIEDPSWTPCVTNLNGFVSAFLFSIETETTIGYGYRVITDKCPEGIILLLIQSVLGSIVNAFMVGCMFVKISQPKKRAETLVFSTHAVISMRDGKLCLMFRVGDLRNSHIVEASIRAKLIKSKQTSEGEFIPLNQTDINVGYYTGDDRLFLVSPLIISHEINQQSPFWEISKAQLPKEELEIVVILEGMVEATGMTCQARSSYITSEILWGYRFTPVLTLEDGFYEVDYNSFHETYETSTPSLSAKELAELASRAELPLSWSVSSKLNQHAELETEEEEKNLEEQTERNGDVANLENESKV
# Chain of G protein-activated inward rectifier potassium channel 2 (Homo sapiens) + G protein-activated inward rectifier potassium channel 1 (Homo sapiens) (P48549 whole entry, looked up): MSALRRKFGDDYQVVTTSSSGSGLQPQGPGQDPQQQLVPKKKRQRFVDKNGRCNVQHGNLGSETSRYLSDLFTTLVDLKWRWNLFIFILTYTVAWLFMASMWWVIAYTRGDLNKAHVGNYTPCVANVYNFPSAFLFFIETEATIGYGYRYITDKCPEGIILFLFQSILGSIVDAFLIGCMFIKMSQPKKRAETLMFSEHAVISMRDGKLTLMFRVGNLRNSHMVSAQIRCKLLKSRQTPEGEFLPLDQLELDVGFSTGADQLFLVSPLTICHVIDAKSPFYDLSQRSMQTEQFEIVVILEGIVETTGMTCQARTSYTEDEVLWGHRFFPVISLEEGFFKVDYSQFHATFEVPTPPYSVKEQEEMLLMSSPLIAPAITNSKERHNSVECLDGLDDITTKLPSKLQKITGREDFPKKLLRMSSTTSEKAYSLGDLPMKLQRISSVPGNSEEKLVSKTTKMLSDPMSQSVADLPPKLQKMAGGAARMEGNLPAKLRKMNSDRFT
row,SMILES,manual score
1,COc1ccccc1C1=Nn2c(nnc2C2CCCCC2)SC1,-1 (active)
2,CCN(CC)S(=O)(=O)c1cccc(-c2n[nH]c(=S)n2/N=C/c2ccc(C(=O)OC)cc2)c1,0 (inactive)
3,COC(=O)c1ccccc1NC(=S)NC(=O)c1ccccc1,1 (active)
4,CCCCN(CCCC)C(=O)CSc1nnc2n(C)c(=O)c3c4c(sc3n12)CCCC4,-0.5 (inactive)
5,Cc1c(C#N)c2ncn(CC#N)c(=O)c2n1-c1ccccc1,0 (inactive)
6,COc1ccc(CO/N=C/c2c(C)[nH]c(=O)[nH]c2=O)cc1,0 (inactive)
7,Cc1ccnc(NC(=S)NC(=O)c2cccs2)c1,1 (active)
8,CCC(C(=O)OCC(=O)Nc1ccc(Cl)c(S(=O)(=O)N(C)C)c1)c1ccccc1 (stereo not drawn),1 (active)
9,O=C(c1cnn2c(C(F)(F)F)cc(-c3cccs3)nc12)N1CCN(Cc2ccccc2)CC1,-0.5 (inactive)
10,O=C1CC(C(=O)Nc2ccc(Br)cc2)C2(CCCC2)O1 (stereo not drawn),1 (active)
11,CCCN(CCC)C(=S)NC(=O)c1ccc(Cl)cc1Cl,1 (active)
12,Cc1nc2ccccn2c1-c1csc(NCc2ccco2)n1,-1 (active)
13,COC(=O)C(C)N(C(=O)c1cccc2ccccc12)c1c(C)cccc1C (stereo not drawn),-1 (active)
14,CCCCN(C)CC(O)Cn1cc(/C=C/C(=O)c2cccs2)c2ccccc21 (stereo not drawn),3 (inactive)
15,COC(=O)c1sccc1NC(=O)CSc1ccccc1NS(=O)(=O)c1ccc(Cl)cc1,0 (inactive)
16,CC(C)CN(C(=O)COC(=O)Cc1n[nH]c(=O)c2ccccc12)C1CCS(=O)(=O)C1 (stereo not drawn),0 (inactive)
17,CC1=NN(C(N)=S)C(=O)C1N=Nc1ccc(C)cc1C (stereo not drawn),0.5 (inactive)

row,SMILES,manual score
1,CN1/C(=C\C=C2/C(=O)Oc3ccccc3C2=O)C(C)(C)c2ccccc21,3 (inactive)
2,Cc1ccccc1C(=O)Nc1ccc2nc3n(c(=O)c2c1)CCC3,0 (inactive)
3,O=C(COC(=O)C1CC(=O)N(Cc2ccccc2)C1)Nc1ccc2c(c1)OCO2 (stereo not drawn),0 (inactive)
4,O=C(N/N=C/c1ccc2cccc(OCc3ccccc3)c2n1)c1ccc(Br)cc1,0.5 (inactive)
5,CCn1c(=NC(=O)CSC(C)=O)sc2ccccc21,0 (inactive)
6,CCOc1ccccc1N1CCN(C(=S)NC(=O)C23CC4CC(CC(C4)C2)C3)CC1,0 (inactive)
7,Cc1ccc(C)c(NC(=S)NNC(=O)c2csc3c2CCC(C)C3)c1 (stereo not drawn),1 (active)
8,CCOC(=O)c1ccc(N2C(=O)C(O)=C(C(C)=O)C2c2ccccc2)cc1 (stereo not drawn),0 (inactive)
9,C=CCN1C(=O)/C(=C2/Sc3ccccc3N2C)SC1=Nc1c(C)n[nH]c1C,0 (inactive)
10,CCCCCn1c(NCc2ccco2)nc2ccccc21,-1 (active)
11,N#CCSc1nc2ccc(N3CCOCC3)cc2c(=O)n1CCc1ccccc1,0 (inactive)
12,CCC1CCCCN1C(=O)c1cc2cc(Br)ccc2oc1=O (stereo not drawn),0 (inactive)
13,O=C(COc1ccc2ccccc2c1CN1CCOCC1)N1CCc2ccccc21,-1 (active)
14,O=C(COc1ccc(Cl)cc1Cl)Nc1ccccn1,0 (inactive)
15,C=C(C)C1CC=C(C)/C(=N/NC(=O)COc2ccc(C)cc2)C1 (stereo not drawn),0 (inactive)
16,COc1ccc(NC(=O)CSc2nnc(-c3ccccn3)n2Cc2ccco2)cc1OC,0 (inactive)
